The nature of assay [1]: antimalarial activity against Dd2 strain (AID 2302;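 active = growth inhibition above 50% at the single 2 µM test dose, taken to imply half-maximal potency below 2 µM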;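 note: 0% = DMSO untreated growth and 100% = chloroquine plus artemisinin killed control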). Particulars: P. falciparum Dd2 in RBCs, LDH growth readout, 72 h; at 2 µM; stronger effect = higher value.
Assay [2] can be described thus: human hepatoma cell viability loss – ATP luminescence, cytotoxicity control for P. falciparum antimalarial project, primary screen (AID 2303;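 active = inhibition above 50%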;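 note: 0% = DMSO wells and 100% = digitonin-killed cells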). Conditions: HepG2 viability, 24-48 h, at 10 µM, stronger effect = higher value.
The target in assay [3] is L-lactate dehydrogenase (Plasmodium falciparum (isolate CDC / Honduras)) (UniProt Q27743). Briefly: PfLDH activity inhibition – cell lysate, 3D7 strain, counter-screen for P. falciparum growth inhibition project (AID 2304).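 Note: 0% = vehicle and 100% = reference inhibitor.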 Conditions: P. falciparum 3D7 crude extract, LDH APAD/NBT absorbance; at 2 µM; stronger effect = higher value.
A short description of assay [4]: inhibition of 3D7 malaria parasite growth – strain 3D7 (AID 2306).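 Note: 0% = DMSO wells and 100% = chloroquine plus artemisinin control wells.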 Particulars: P. falciparum 3D7 erythrocytic growth, LDH absorbance, 72 h; at 2 µM; stronger effect = higher value.
The target of assay [5] is Calcium-dependent protein kinase 1 (Plasmodium falciparum (isolate 3D7)) (UniProt P62344). The experiment in a line: PfCDPK1 kinase inhibitors, biochemical, TCAMS library (AID 1159585; cut-off not given, nearly all actives have IC50 up to about 0.98 µM;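 note: inhibitors leave more ATP so luminescence rises with inhibition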). Conditions: recombinant PfCDPK1, Kinase-Glo ATP depletion luminescence.
Assay [6] deals with Plasmodium falciparum protein kinase 6 (PK6, PF3D7_1337100) (UniProt Q8IDW1). Briefly: PfPK6 kinase inhibitors, biochemical, TCAMS library (AID 1159586). Particulars: recombinant PfPK6, Kinase-Glo ATP depletion luminescence. Background: Kinase-Glo reads ATP consumption through a luciferase reaction.
For assay [7], the target named is Protein kinase 7 (PK7), Plasmodium falciparum 3D7 (PF3D7_0213400) (UniProt Q7YTF7). Briefly: inhibition of Plasmodium PK7 catalytic activity – biochemical, TCAMS antimalarial set, Kinase-Glo luminescence (AID 1159587). Particulars: recombinant PfPK7, Kinase-Glo ATP depletion luminescence.
For assay [8], the target named is Calcium-dependent protein kinase 4 (Plasmodium falciparum (isolate 3D7)) (UniProt Q8IBS5). Briefly: PfCDPK4 kinase inhibitors, biochemical, TCAMS library (AID 1159588; cut-off not given, nearly all actives have IC50 up to about 0.91 µM). Conditions: recombinant PfCDPK4, Kinase-Glo ATP depletion luminescence.
A further assay relates to F380Y. Briefly: BK channel mutant inhibitors and activators – cell-based, U2OS BacMam, thallium flux, beta subunits, selectivity assay, profiling panel (AID 1259406;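 active = thallium flux through the channel raised or lowered by more than 3 SD from vehicle-only wells, actives on both sides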;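 note: initial slope of Thallos dye fluorescence rise after thallium is added; log ratio against the mean of 0.3% DMSO vehicle wells on the same plate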). Particulars: U2OS BacMam BK variants, at 30 µM.
A further assay deals with F380Y/beta1. The description is as above. Particulars: U2OS BacMam BK variants, at 30 µM.
The subject of a further assay is F380Y/beta2Delta. Described as above. Particulars: U2OS BacMam BK variants, at 30 µM.
The next assay concerns F380Y/beta4. Described as above. Particulars: U2OS BacMam BK variants, at 30 µM.
For assay [9], the target named is Calcium-activated potassium channel subunit alpha-1 (Homo sapiens) + Leucine-rich repeat-containing protein 26 (Homo sapiens) (UniProt Q12791+Q2I0M4). The assay is described as above. Particulars: U2OS BacMam BK variants, F380Y/Slo1WT/gamma1, at 30 µM.
Another assay relates to R275C. The description is as above. Particulars: U2OS BacMam BK variants, at 30 µM.
Another assay concerns R275C/beta1. The assay is described as above. Conditions: U2OS BacMam BK variants, at 30 µM.
The next assay has as its system R275C/beta2Delta. The description is as above. Particulars: U2OS BacMam BK variants, at 30 µM.
The test system of the next assay is R275C/beta4. The description is as above. Particulars: U2OS BacMam BK variants, at 30 µM.
The test system of the next assay is R275C/Slo1WT/beta2. The assay is described as above. Conditions: U2OS BacMam BK variants, at 30 µM.

Values without a mark were called inactive. For part of these data: Potency and affinity values are given separately. Activity calls are given as the source filed them. Unless noted, the rule behind the calls is not given here.

Usually inhibition stands for the relative decrease from the control value, in per cent.

Chain of Calcium-dependent protein kinase 1 (Plasmodium falciparum (isolate 3D7)) (P62344 whole entry, looked up): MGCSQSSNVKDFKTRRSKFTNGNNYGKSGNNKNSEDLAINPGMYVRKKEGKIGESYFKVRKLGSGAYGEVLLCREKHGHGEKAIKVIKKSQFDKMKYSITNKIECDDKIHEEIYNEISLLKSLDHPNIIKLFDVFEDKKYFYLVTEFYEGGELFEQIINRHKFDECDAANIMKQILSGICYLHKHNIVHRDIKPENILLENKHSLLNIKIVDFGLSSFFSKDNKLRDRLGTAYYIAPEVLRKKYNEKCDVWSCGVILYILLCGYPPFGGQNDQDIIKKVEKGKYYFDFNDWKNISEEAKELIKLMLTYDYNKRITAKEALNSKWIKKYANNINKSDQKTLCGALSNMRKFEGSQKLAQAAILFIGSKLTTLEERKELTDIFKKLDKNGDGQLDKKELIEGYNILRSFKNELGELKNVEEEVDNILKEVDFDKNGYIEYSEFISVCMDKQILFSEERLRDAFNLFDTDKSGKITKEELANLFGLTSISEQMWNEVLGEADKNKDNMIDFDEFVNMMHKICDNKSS
Chain of Plasmodium falciparum protein kinase 6 (PK6, PF3D7_1337100) (Q8IDW1 1-305): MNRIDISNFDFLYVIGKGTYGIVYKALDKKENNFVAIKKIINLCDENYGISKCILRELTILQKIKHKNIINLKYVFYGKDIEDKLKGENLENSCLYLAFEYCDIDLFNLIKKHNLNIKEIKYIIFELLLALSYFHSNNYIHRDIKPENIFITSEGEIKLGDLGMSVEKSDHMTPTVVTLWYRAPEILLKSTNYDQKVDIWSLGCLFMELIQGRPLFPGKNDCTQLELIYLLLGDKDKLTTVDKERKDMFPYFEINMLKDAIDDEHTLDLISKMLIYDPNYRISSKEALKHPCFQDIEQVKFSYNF
Chain of Protein kinase 7 (PK7), Plasmodium falciparum 3D7 (PF3D7_0213400) (Q7YTF7 1-343): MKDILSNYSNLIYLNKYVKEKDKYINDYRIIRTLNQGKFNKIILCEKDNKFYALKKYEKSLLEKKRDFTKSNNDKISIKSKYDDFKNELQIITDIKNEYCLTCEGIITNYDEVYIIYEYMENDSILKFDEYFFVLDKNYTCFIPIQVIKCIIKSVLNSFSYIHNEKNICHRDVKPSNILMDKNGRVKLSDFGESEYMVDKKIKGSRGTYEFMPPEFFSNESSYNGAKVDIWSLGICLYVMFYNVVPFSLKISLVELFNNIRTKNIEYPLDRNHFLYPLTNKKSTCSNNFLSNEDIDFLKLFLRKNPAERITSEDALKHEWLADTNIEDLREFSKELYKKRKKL
Chain of Calcium-dependent protein kinase 4 (Plasmodium falciparum (isolate 3D7)) (Q8IBS5 whole entry, looked up): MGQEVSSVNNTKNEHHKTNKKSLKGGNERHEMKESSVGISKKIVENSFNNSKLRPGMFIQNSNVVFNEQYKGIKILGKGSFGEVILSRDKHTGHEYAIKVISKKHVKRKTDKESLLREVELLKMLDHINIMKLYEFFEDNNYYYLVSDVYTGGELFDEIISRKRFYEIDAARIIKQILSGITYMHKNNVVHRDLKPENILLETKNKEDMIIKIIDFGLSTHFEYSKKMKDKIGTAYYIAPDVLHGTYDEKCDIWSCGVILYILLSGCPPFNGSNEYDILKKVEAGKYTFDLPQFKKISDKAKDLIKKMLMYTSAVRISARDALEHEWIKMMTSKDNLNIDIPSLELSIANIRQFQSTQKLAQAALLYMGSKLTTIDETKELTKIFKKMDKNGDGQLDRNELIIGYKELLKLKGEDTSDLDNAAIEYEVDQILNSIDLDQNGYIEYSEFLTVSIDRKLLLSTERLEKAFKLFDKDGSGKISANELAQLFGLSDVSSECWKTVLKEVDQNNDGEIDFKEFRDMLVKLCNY
Chain of L-lactate dehydrogenase (Plasmodium falciparum (isolate CDC / Honduras)) (Q27743 whole entry, looked up): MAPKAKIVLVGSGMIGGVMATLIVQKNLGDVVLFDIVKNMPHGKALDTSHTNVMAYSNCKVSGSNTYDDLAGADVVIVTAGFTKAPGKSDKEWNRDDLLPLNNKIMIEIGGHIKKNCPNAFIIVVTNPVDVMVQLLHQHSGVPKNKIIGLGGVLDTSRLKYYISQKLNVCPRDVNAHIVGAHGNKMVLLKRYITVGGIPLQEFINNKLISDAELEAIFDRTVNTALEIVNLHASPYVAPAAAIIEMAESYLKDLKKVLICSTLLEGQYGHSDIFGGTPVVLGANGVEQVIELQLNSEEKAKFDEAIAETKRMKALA
Chain of Calcium-activated potassium channel subunit alpha-1 (Homo sapiens) + Leucine-rich repeat-containing protein 26 (Homo sapiens) (Q2I0M4 whole entry, looked up, one chain of several): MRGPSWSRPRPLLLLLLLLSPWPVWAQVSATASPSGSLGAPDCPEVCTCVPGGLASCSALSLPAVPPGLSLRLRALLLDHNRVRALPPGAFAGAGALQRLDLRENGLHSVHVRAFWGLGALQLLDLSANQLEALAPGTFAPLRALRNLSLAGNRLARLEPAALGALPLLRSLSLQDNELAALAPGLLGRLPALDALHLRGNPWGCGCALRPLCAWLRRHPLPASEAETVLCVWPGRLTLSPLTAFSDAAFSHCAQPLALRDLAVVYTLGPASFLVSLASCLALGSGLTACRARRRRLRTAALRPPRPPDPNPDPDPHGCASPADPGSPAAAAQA

Consider `CC(Cc1ccc(Sc2ccccc2)cc1)NCC(O)c1cccc(C(F)(F)F)c1` (stereo not drawn), for which the growth inhibition in [1] is 53% (active); in assay [4], 99% (active). Further, the inhibition in [2] is -1%; in assay [3], 2%. The outcome in [5], in assay [6], in [7] and in assay [8] was inactive.
Consider `COc1ccc(O)c(CN2CCN(c3cc(C)ccc3C)CC2)c1`, for which the growth inhibition in assay [1] is 86% (active); in assay [4], 90% (active). The figures for the inhibition in assay [2] and in [3] were 7% and 2%, respectively. Moreover, the outcome in assay [5], in assay [6], in assay [7] and in assay [8] was inactive.
Regarding `CCCCCc1cc(O)c2c(c1)OC(C)(C)CC2C1=CCN(Cc2cccnc2)CC1` (stereo not drawn), the growth inhibition in assay [1] and in [4] was 97% (active) in each case. For the same compound, the inhibition in assay [2] was 15%; in assay [3], -1%. The result in assay [5], in [6], in assay [7] and in assay [8] was inactive.
As to `Cc1cc2cc(CNCCc3ccccc3Br)ccc2nc1N`, the growth inhibition in [1] was 91% (active); in [4], 98% (active). In addition, the results for the inhibition in [2] and in [3] were 31% and -1%, respectively. Also, the outcome in assay [5], in assay [6], in assay [7] and in assay [8] was inactive.
Consider `CC[C@H]1CN2CC[C@H]1C[C@H]2[C@@H](O)c1cc(OCCCN(C)C)nc2ccc(OC)cc12`, for which the growth inhibition in assay [1] is 8%; in assay [4], 99% (active). For the same compound, the inhibition in assay [2] is -7%; in assay [3], -2%. Besides, the result in assay [5], in [6], in assay [7] and in assay [8] was inactive.
For the compound `O=C(/C=C/c1ccc(Cl)c(Cl)c1)NCCC1CCC(N2CCC(c3c[nH]c4ccc(O)cc34)CC2)CC1` (stereo not drawn), the growth inhibition in assay [1] was 3%; in assay [4], 102% (active). Further, the inhibition is 19% in assay [2] and -7% in [3]. Besides, the result in [5], in assay [6], in assay [7] and in assay [8] was inactive.
For `CSC(=NCc1ccccc1Cl)NC(N)=N[N+](=O)[O-]`, the log fold change Tl+ flux with F380Y is 0.0102; in the assay on F380Y/beta1 it was 0.0433; in the assay with F380Y/beta2Delta it was 0.00986; in the assay with F380Y/beta4, 0.0594; in [9], 0.0227; in the assay with R275C, -0.0153. Also, the log fold change Tl+ flux with R275C/beta1 is -0.0278; in the assay with R275C/beta2Delta, 0.0233; in the assay on R275C/beta4 it was -0.0373; in the assay with R275C/Slo1WT/beta2, -0.0343.
Take `O=C(C=Cc1cc([N+](=O)[O-])ccc1Cl)NC1CCC(CN2CCC(c3c[nH]c4ccccc34)CC2)CC1` (stereo not drawn): the growth inhibition in assay [1] is 94% (active); in assay [4] it was 102% (active). Further, the inhibition in [2] was 21%; in assay [3] it was 1%. The result in assay [5], in assay [6], in assay [7] and in assay [8] was inactive.
Take `O=c1c2ccccc2[nH]c(=S)n1-c1ccccc1`: the log fold change Tl+ flux with F380Y was -0.0122; with F380Y/beta1, 0.0064; in the assay on F380Y/beta2Delta, 0.0408; in the assay with F380Y/beta4 it was 0.0104; in assay [9] it was 0.0486; with R275C, -0.0195. The log fold change Tl+ flux in the assay with R275C/beta1 is 0.0238; with R275C/beta2Delta it was -0.000731; with R275C/beta4, 0.00834; in the assay with R275C/Slo1WT/beta2, -0.0521.
For the compound `Cc1[nH]c2ccc(O)cc2c1C1CCN(CC2CCC(NC(=O)/C=C/c3ccc(Cl)c(Cl)c3)CC2)CC1` (stereo not drawn), the growth inhibition was 95% (active) in assay [1] and 102% (active) in assay [4]. The figures for the inhibition in assay [2] and in assay [3] were 19% and 3%, respectively. Further, the result in assay [5], in assay [6], in [7] and in [8] was inactive.
On to `Oc1ccc2[nH]cc(C3=CCN(CCc4ccccc4)CC3)c2c1`, for which the growth inhibition in assay [1] is 60% (active); in assay [4], 96% (active). For the same compound, the inhibition was 11% in assay [2] and 3% in assay [3]. Besides, the result in assay [5], in [6], in assay [7] and in [8] was inactive.
In the case of `Oc1ccccc1CNCC(O)c1cc(C(F)(F)F)cc(C(F)(F)F)c1` (stereo not drawn), the growth inhibition in assay [1] was 100% (active); in [4], 99% (active). Further, the inhibition in assay [2] is 15%; in [3] it was 4%. For the same compound, the result in assay [5], in assay [6], in assay [7] and in assay [8] was inactive.
As for `COc1cccc(C(=O)[C@H]2C[C@@H]2CN2CC=C(c3c[nH]c4cccc(Br)c34)CC2)c1`, the growth inhibition in assay [1] is 85% (active); in assay [4], 96% (active). The inhibition in assay [2] is 22%; in assay [3], -3%. The result in [5], in [6], in assay [7] and in assay [8] was inactive.

(Values after PubChem BioAssay.)
